An excerpt weighted towards active compounds, which were near 19% of everything screened.
IL1B secr inh: qHTS for Inhibitors of Inflammasome Signaling: IL-1-beta AlphaLISA Primary Screen; THP-1 LPS/ATP IL-1B secretion, AlphaLISA, 16 h; active compounds read low; activity change, % at 57.5 µM; hit rate 4.7% among 360,000; in the data active means activity change below about -50%; inconclusive means mostly about -30% to -49%
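Secreted IL-1B measured by AlphaLISA bead assay after 16 h compound exposure of THP-1 cells; compounds (final up to 57.5 uM) added 1 h before LPS (250 ng/mL) and ATP (1.25 mM) stimulation; lower signal means less secretion.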
HT1080 IDH1KD tx: qHTS for induction of synthetic lethality in tumor cells producing 2HG: qHTS for the HT-1080-IDH1KD cell line | HT-1080 IDH1 knockdown viability, ATP luminescence, 48 h | Potency, µM (top dose mostly 46.1 µM), hits mostly cytotoxic | hit rate 2% among 360,000 | AID 686971, 2013
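In this qHTS, HT-1080 cells depleted of IDH1 are exposed for 48 h at 37 °C to compound titrations. Toxicity is scored from CellTiter-Glo luminescence, with DMSO as full viability and medium alone as none.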
HT1080NT lethal: qHTS for induction of synthetic lethality in tumor cells producing 2HG: qHTS for the HT-1080-NT fibrosarcoma cell line. HT-1080-NT fibrosarcoma viability, CellTiter-Glo ATP luminescence, 48 h. Potency, µM (top dose mostly 46.1 µM), hits mostly cytotoxic. hit rate 1.6% among 360,000. AID 686970, 2013;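 further: NT is the 2HG producing partner of a matched IDH1 knockdown line; nearly all actives have a fitted effect of over 55% in size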
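A 48-hour cytotoxicity screen used HT-1080-NT cells plated 2 hours before compound delivery. ATP-based CellTiter-Glo luminescence measured viability, normalized to DMSO and no-cell controls.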
DT40 TDP1 CPT: qHTS for Inhibitors of human tyrosyl-DNA phosphodiesterase 1 (TDP1): qHTS in cells in presence of CPT | chicken DT40 Tdp1-/-;hTDP1 cells + 20 nM CPT, ATP luminescence, 48 h | hit rate 12% among 420,000 | Potency, µM (series often up to 46.2 µM), hits mostly inhibitors | AID 686979, 2013; further: nearly all actives have a fitted effect of over 55% in size
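Chicken DT40 Tdp1-/- cells stably complemented with human TDP1 were seeded at 400 cells/well in medium containing 20 nM camptothecin, exposed to pin-transferred compounds, and grown at 37 °C for at least 48 hr. Viability was read as ATP luminescence.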
DT40 TDP1 no CPT: qHTS for Inhibitors of human tyrosyl-DNA phosphodiesterase 1 (TDP1): qHTS in cells in absence of CPT | DT40 Tdp1-/- hTDP1 cells, no CPT, ATP luminescence, 48 h | Potency, µM (series often up to 46.2 µM), actives largely listed as inhibitors | hit rate 15% among 420,000 | AID 686978, 2013; further: nearly all actives have a fitted effect of over 55% in size
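No-CPT arm: Tdp1-/-;hTDP1 DT40 cells (400/well) plus compounds, incubated ≥48 hr at 37 °C. Readout CellTiter-Glo luminescence.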
Large screens that a line does not name were inactive. Unless noted, the call rests on the fitted dose curve; in most records, active means well fitted curve in the direction sought with a large enough effect; inconclusive means small, poorly fitted or top-dose-only effect, or another doubt; inactive means no such curve, though single readings can be large; an effect the other way counts as inactive or inconclusive.

Cc1c(C(=O)O)sc(S(=O)(=O)N2CCN(C(=O)CC(C)c3ccccc3)CC2)c1C(=O)O (stereo unspecified)	DT40 TDP1 CPT inconclusive
O=C1CC(C(=O)Nc2cc(Cl)ccc2Cl)n2ncnc2N1 (stereo unspecified)	none
COC(=O)C1CCN(C(=O)COC(=O)C2CCN(S(=O)(=O)c3ccc(C)c(C)c3)CC2)CC1	none
CCn1c(SCC(=O)Nc2ccccc2C(=O)OC)nnc1-c1ccoc1C	DT40 TDP1 no CPT 29µM
Nn1cnnc1N/N=C/c1cc(Br)cc(Br)c1O	IL1B secr inh -67, HT1080 IDH1KD tx inconclusive, DT40 TDP1 CPT inconclusive, DT40 TDP1 no CPT inconclusive
COCCn1c(SCC(=O)c2ccccc2)nc2ccccc2c1=O	DT40 TDP1 no CPT inconclusive
COc1ccc(CCNC(=O)c2nnn(CC(=O)Nc3cccc(F)c3)c2N)cc1OC	IL1B secr inh -98.2
COc1ccc(NC(=O)CN(c2ccc(C)cc2)S(=O)(=O)c2cccs2)cc1	none (no result: IL1B secr inh, HT1080 IDH1KD tx, HT1080NT lethal)
Cc1cc2c(nc1C)CCCN2C[C@@H](C)O/N=C1/[C@H]2CCn3c(=O)n(-c4ccccc4)c(=O)n3[C@H]2[C@H](O)[C@@H]2O[C@H]12	IL1B secr inh -54, DT40 TDP1 CPT inconclusive, DT40 TDP1 no CPT inconclusive
O=C(COc1cccc(Cl)c1)Nc1cc(S(=O)(=O)N2CCOCC2)ccc1N1CCOCC1	IL1B secr inh inconclusive, DT40 TDP1 CPT inconclusive, DT40 TDP1 no CPT 18µM
C=CCn1c(Cc2ccccc2)nc2c(cnn2-c2ccccc2)c1=O	HT1080 IDH1KD tx inconclusive, HT1080NT lethal inconclusive, DT40 TDP1 CPT inconclusive, DT40 TDP1 no CPT 23µM
O=C(CN1CCN(Cc2ccc3c(c2)OCO3)CC1)Nc1ccc2[nH]c(=O)[nH]c2c1	none
O=C(NCC(=O)N1CCN(c2ncccn2)CC1)c1ccccc1OC(F)F	none
O=[N+]([O-])c1cccc(COc2cccc(CN3CCOCC3)c2)c1	none
COC(=O)c1sccc1NC(=O)CN(C)NS(=O)(=O)c1ccc([N+](=O)[O-])cc1	DT40 TDP1 CPT inconclusive, DT40 TDP1 no CPT inconclusive
CC(C)C[C@H]1CNC(=S)N1C[C@H]1CCCN1C[C@H](Cc1ccccc1)N1C[C@H](Cc2ccc(O)cc2)N(CC2CCCCCC2)C1=S	HT1080 IDH1KD tx 15µM, HT1080NT lethal 21µM, DT40 TDP1 CPT 15µM, DT40 TDP1 no CPT 13µM
COc1cccc(CNC(=O)Cc2ccc(NC(=O)N3CCCCc4ccccc43)cc2)c1OC	DT40 TDP1 no CPT 18µM (no result: IL1B secr inh, HT1080 IDH1KD tx, HT1080NT lethal)
COCc1c(C(=O)N2CCN(c3ccccc3C)CC2)oc2ccccc12	DT40 TDP1 CPT 21µM, DT40 TDP1 no CPT inconclusive
COc1ccc(C(N)c2csc(Nc3ccc(C(=O)c4ccccc4)cc3)n2)cc1 (stereo unspecified)	HT1080 IDH1KD tx inconclusive, HT1080NT lethal inconclusive, DT40 TDP1 CPT inconclusive, DT40 TDP1 no CPT inconclusive
COc1cccc(C(=O)Nc2ncc3c(n2)CC(C)(C)CC3=O)c1	DT40 TDP1 CPT inconclusive, DT40 TDP1 no CPT 16µM
O=C(NCc1ccccc1)c1ccc(CS(=O)Cc2cccc(Cl)c2)o1 (stereo unspecified)	DT40 TDP1 CPT inconclusive, DT40 TDP1 no CPT inconclusive
C[C@]12c3[nH]c4ccccc4c3CCN1C(=O)C(CC(=O)NCCc1ccccn1)C[C@@H]2C(=O)N1CCOCC1 (stereo partly specified)	none
Cn1c(=O)c2cc(NC(=O)Cc3cccnc3)ccc2n1-c1ccc2ccccc2c1	HT1080 IDH1KD tx 18µM, HT1080NT lethal inconclusive, DT40 TDP1 CPT 15µM, DT40 TDP1 no CPT 15µM
COc1ccccc1CNc1nc(C)c(C(C)=O)s1	DT40 TDP1 CPT 20.6µM, DT40 TDP1 no CPT 16.4µM
COc1ccc(-n2nc([N+](=O)[O-])c(=NCCc3ccc(OC)c(OC)c3)n2O)cc1	IL1B secr inh inconclusive, DT40 TDP1 CPT 14.6µM, DT40 TDP1 no CPT 20.6µM
N#C/C(=C\c1cn(-c2ccccc2)nc1-c1cccnc1)c1nnc2n1CCCCC2	IL1B secr inh -61, DT40 TDP1 CPT inconclusive, DT40 TDP1 no CPT inconclusive
CN(C(=O)c1ccccc1C(=O)OCC(=O)c1ccc(F)c(F)c1)C1CCCCC1	IL1B secr inh inconclusive, DT40 TDP1 CPT inconclusive, DT40 TDP1 no CPT 26µM
Cc1ccc(Cc2c(-c3ccc(C#N)cc3)nc3ccc(Cl)cn23)cc1	DT40 TDP1 no CPT inconclusive
Cc1ccc2nc(SCC(=O)Nc3cc(C(C)(C)C)nn3-c3ccccc3)[nH]c2c1	HT1080 IDH1KD tx inconclusive, DT40 TDP1 CPT inconclusive
O=C1c2ccccc2C(c2nnnn2-c2ccc3c(c2)OCCO3)N1CCOc1ccccc1 (stereo unspecified)	DT40 TDP1 no CPT inconclusive
CCOc1ccc2nc(NC(=O)C3CCCN(S(=O)(=O)c4c(C)noc4C)C3)sc2c1 (stereo unspecified)	HT1080 IDH1KD tx inconclusive, HT1080NT lethal inconclusive, DT40 TDP1 CPT inconclusive, DT40 TDP1 no CPT inconclusive
CC(C)=CCC1=C(OCC(=O)O)C(=O)c2ccccc2C1=O	HT1080 IDH1KD tx inconclusive, HT1080NT lethal inconclusive, DT40 TDP1 CPT 23.1µM, DT40 TDP1 no CPT 29.1µM
CCOC(=O)c1c(C)[nH]c(C(=O)OCC(=O)NCc2ccc(OC)c(OC)c2)c1C	HT1080 IDH1KD tx inconclusive, DT40 TDP1 CPT 8.2µM, DT40 TDP1 no CPT 18.4µM
O=C(O)/C(=C\c1ccc(Br)cc1)NC(=O)c1cccs1	none
O=C(O)[C@H](Cc1ccccc1)NC(=O)N1CCN(c2ccccc2)CC1	none
CCc1ccc(NC(=O)CSc2nc3ccccc3c(=O)n2CCCC(=O)N2CCCC2)cc1	DT40 TDP1 CPT 15µM, DT40 TDP1 no CPT inconclusive

Bioassay records from PubChem.
